PMC7862700, “An all-to-all approach to the identification of sequence-specific readers for epigenetic DNA modifications on cytosine”

Experiments:
Assay in all cases: DAPPL (digital affinity profiling via proximity ligation, sequencing); 10 mM Tris-HCl pH 7.5, 50 mM NaCl, 1 mM DTT, 4% glycerol, room temperature, 30 min; GST-TFs on glutathione beads, 16-mer random dsDNA library, 0.1% formaldehyde crosslink after washing; high values mean tight binding
Conditions in all cases: protein: recombinant; tags: N-terminal GST; dsDNA, one strand shown
[1] = target: T1, FLI1 (Homo sapiens, UniProt Q01543 1-452)
T1 sequence: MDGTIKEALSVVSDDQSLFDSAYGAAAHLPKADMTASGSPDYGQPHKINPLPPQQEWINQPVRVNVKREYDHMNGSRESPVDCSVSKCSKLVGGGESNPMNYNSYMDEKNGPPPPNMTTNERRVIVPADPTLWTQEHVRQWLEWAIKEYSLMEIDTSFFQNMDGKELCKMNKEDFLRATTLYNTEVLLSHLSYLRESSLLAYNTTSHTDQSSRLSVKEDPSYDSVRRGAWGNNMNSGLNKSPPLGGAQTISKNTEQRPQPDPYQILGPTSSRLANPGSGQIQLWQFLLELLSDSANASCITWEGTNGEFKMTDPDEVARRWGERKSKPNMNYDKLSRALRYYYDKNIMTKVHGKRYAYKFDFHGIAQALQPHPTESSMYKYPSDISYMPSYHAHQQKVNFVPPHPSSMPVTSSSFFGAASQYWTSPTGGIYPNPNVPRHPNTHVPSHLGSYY
Outline: (§1)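 Human transcription factors fused to GST were expressed in yeast, captured on glutathione beads, given DNA barcodes and pooled with a GST-only negative control. Pools were incubated with 200 nmole of a 16-mer random double-stranded DNA library in Tris/NaCl/DTT/glycerol buffer at room temperature for 30 min. They were then washed, crosslinked with 0.1% formaldehyde, proximity-ligated (BsaI/T4 ligase, 1 h, 37 °C), PCR-amplified and sequenced on an Illumina NextSeq500. Binding signal is each 6-mer's read frequency for a factor divided by its frequency for the GST control.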

[2] = target: T2, SPIC (Homo sapiens, UniProt Q8N5J4 1-248)
T2 sequence: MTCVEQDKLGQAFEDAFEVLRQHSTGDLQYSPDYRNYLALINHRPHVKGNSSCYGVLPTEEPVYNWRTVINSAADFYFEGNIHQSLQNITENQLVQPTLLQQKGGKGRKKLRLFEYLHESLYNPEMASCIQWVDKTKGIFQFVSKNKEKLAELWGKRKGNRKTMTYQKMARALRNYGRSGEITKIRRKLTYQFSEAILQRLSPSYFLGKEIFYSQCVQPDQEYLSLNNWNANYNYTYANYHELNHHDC
Outline: as §1

[3] = target: ELF4 (Homo sapiens, UniProt Q99607 1-663)
Outline: as §1

[4] = target: T3, ETV2 (Homo sapiens, UniProt O00321 1-342)
T3 sequence: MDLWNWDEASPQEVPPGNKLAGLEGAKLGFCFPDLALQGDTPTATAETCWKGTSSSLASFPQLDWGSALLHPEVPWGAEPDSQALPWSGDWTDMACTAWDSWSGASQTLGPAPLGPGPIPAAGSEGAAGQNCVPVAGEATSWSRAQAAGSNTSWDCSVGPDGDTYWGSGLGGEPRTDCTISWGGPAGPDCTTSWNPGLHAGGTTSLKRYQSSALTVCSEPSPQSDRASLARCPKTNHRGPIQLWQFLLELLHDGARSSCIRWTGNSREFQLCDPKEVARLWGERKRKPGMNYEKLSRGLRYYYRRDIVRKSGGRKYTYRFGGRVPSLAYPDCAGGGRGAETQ
Outline: as §1

[5] = target: T4, ELK1 (Homo sapiens, UniProt P19419 1-428)
T4 sequence: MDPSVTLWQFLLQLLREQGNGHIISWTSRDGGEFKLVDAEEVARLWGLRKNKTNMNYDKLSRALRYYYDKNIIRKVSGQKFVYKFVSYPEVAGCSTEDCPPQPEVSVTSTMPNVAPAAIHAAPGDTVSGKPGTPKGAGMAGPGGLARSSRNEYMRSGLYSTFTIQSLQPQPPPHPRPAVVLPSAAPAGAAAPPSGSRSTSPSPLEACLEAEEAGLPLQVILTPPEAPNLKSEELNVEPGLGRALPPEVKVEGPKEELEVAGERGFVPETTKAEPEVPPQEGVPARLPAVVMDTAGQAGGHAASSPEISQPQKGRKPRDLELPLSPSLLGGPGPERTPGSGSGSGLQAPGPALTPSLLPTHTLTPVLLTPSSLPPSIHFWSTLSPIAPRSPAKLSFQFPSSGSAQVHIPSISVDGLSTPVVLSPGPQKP
Outline: as §1

[6] = target: T5, GABPA (Homo sapiens, UniProt Q06546 1-454)
T5 sequence: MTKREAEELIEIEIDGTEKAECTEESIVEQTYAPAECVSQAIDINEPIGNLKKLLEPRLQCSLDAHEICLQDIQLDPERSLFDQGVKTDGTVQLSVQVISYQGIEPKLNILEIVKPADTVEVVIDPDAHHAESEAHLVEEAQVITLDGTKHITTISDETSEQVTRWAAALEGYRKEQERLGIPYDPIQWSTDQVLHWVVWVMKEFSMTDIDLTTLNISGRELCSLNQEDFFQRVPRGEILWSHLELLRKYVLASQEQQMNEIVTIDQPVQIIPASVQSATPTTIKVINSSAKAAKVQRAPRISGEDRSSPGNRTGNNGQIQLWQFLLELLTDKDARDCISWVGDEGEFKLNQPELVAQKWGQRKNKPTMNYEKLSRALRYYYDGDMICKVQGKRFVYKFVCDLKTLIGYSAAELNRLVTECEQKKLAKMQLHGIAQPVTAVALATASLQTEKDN
Outline: as §1

[7] = target: ELF1 (Homo sapiens, UniProt P32519 1-619)
Outline: as §1

[8] = target: SPIB (Homo sapiens, UniProt Q01892 1-262)
Outline: as §1

[9] = target: T6, ELK4 (Homo sapiens, UniProt P28324-2 1-405)
T6 sequence: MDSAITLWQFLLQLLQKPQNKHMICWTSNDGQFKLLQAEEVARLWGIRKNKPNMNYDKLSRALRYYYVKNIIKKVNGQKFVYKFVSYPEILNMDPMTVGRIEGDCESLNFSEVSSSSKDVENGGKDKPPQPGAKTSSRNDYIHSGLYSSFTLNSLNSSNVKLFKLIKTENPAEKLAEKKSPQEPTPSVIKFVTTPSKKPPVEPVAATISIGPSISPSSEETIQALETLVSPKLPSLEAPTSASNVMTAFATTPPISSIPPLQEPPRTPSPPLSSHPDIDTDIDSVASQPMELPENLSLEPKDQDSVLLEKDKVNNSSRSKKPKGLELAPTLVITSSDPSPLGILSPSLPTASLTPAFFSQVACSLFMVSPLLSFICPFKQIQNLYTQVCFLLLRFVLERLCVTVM
Outline: as §1

[10] = target: T7, ELF3 (Homo sapiens, UniProt P78545 1-371)
T7 sequence: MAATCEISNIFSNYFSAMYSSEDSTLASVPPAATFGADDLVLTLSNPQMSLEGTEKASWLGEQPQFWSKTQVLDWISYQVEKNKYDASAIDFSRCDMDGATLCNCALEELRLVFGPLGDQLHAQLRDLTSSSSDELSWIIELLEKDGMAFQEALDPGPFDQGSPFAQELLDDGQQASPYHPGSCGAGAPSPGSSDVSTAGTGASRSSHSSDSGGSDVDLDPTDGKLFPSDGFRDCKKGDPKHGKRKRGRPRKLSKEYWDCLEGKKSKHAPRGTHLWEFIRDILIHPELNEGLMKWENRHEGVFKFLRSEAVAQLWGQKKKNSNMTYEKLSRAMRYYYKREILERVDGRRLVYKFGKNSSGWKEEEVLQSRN
Outline: as §1

[11] = target: T8, ERF (Homo sapiens, UniProt P50548 1-548)
T8 sequence: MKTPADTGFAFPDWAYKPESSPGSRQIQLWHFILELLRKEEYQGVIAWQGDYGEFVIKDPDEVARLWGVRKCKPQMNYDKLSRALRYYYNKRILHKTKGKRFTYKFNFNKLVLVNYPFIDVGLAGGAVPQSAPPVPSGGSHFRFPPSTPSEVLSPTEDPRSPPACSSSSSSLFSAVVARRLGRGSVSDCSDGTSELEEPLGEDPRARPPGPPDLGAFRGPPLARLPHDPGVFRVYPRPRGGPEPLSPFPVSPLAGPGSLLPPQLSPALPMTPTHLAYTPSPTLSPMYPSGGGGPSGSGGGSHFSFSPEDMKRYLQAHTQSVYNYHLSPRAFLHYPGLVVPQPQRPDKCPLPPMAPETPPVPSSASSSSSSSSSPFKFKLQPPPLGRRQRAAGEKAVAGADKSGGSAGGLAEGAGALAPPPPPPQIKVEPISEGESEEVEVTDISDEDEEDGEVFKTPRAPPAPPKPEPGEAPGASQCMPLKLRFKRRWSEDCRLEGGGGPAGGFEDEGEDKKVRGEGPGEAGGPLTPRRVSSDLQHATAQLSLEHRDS
Outline: as §1

[12] = target: T9, ETV7 (Homo sapiens, UniProt Q9Y603 1-341)
T9 sequence: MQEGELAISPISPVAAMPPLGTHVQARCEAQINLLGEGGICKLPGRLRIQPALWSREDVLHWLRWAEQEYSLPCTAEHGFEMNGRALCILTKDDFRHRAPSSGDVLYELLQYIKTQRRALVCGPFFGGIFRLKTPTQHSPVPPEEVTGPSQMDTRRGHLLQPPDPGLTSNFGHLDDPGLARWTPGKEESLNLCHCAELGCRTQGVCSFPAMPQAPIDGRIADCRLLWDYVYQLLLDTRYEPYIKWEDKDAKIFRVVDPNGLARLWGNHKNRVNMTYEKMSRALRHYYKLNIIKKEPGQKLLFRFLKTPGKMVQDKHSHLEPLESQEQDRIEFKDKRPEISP
Outline: as §1

[13] = target: T10, EHF (Homo sapiens, UniProt Q9NZC4 1-300)
T10 sequence: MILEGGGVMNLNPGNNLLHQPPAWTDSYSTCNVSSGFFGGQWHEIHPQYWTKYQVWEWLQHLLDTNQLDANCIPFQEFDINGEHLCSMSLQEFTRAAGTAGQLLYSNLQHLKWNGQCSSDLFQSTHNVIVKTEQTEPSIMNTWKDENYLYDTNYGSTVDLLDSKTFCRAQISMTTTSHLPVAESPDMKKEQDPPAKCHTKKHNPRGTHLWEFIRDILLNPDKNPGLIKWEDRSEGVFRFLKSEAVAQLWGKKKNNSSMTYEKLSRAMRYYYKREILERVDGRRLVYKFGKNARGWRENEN
Outline: as §1

[14] = target: T11, ELK3 (Homo sapiens, UniProt P41970 1-407)
T11 sequence: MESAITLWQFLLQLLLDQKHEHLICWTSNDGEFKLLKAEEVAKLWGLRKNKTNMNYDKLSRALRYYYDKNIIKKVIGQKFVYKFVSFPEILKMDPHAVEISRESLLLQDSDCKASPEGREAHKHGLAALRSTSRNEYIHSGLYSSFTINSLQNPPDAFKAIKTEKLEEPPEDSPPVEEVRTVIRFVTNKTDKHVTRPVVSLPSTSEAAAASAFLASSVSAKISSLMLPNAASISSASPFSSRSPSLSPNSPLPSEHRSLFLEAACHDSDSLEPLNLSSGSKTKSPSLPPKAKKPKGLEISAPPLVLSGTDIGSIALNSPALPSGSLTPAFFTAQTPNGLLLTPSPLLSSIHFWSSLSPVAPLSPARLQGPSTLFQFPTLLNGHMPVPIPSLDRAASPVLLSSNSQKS
Outline: as §1

[15] = target: T12, ETV3 (Homo sapiens, UniProt P41162-2 1-143)
T12 sequence: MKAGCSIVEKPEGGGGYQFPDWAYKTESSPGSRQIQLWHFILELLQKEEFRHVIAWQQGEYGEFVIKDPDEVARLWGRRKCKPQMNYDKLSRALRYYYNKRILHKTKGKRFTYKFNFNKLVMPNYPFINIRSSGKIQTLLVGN
Outline: as §1

[16] = target: ETV6 (Homo sapiens, UniProt P41212 1-452)
Outline: as §1

Chain of ELF4 (Q99607 whole entry): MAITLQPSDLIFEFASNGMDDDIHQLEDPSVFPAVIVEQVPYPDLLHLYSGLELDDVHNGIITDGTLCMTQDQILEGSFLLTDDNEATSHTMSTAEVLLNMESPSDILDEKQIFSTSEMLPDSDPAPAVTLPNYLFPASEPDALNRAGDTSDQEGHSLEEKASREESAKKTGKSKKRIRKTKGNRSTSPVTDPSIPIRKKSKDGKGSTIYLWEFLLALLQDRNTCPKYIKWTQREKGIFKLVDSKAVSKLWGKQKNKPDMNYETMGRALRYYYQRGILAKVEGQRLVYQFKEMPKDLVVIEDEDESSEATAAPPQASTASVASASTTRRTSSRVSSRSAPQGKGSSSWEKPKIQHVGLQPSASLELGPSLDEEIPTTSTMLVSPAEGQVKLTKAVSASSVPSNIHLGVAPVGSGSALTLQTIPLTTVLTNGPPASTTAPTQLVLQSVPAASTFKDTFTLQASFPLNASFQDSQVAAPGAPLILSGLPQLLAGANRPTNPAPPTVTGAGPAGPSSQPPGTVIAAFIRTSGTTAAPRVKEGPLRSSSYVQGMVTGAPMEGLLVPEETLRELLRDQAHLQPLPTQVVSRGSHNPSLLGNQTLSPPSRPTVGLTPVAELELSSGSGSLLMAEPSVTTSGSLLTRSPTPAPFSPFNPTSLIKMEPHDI
Chain of SPIB (Q01892 whole entry): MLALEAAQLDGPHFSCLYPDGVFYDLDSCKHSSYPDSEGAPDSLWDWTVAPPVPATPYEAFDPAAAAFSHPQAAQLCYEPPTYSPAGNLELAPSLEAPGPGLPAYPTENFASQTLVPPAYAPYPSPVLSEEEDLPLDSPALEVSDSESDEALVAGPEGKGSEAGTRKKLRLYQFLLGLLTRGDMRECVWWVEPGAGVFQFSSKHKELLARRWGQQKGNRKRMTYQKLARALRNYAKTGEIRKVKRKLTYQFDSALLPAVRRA
Chain of ELF1 (P32519 whole entry): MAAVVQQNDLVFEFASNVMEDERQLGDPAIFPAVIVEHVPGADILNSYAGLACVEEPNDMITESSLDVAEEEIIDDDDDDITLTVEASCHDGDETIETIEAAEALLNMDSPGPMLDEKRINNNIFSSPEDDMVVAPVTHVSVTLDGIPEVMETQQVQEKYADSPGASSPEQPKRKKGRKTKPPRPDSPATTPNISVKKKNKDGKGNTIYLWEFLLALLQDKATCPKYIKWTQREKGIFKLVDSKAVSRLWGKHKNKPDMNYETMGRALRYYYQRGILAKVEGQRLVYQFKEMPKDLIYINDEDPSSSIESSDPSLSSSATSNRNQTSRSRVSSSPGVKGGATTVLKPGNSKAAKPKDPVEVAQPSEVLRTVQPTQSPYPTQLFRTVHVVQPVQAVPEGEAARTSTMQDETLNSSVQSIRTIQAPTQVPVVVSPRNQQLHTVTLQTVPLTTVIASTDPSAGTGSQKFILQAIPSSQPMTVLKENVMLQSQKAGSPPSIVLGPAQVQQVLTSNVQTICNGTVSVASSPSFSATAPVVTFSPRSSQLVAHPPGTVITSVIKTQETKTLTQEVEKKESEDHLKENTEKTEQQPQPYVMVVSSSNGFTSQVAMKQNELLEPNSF
Chain of ETV6 (P41212 whole entry): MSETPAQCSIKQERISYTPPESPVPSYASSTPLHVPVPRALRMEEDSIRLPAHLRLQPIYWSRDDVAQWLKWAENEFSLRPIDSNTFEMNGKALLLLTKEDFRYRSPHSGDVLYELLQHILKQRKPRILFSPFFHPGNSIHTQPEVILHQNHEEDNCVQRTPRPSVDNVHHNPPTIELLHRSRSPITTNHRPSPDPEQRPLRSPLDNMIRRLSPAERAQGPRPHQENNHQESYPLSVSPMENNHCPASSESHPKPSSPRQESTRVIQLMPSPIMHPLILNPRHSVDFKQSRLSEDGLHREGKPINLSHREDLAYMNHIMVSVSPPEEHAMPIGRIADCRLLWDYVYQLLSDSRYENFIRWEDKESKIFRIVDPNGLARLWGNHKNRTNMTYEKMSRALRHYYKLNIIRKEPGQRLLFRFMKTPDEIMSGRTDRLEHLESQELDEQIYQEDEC

TGGCGT was tested, and the binding signal [1] was 1.01 fold enrichment (6-mer frequency, TF over GST control), the binding signal [2] was 1.04 fold enrichment (6-mer frequency, TF over GST control) and the binding signal [3] was 1.01 fold enrichment (6-mer frequency, TF over GST control). The binding signal [4] was 1.05 fold enrichment (6-mer frequency, TF over GST control).
For CACCCA, the binding signal [1] was 1.1 fold enrichment (6-mer frequency, TF over GST control), the binding signal [5] was 1.12 fold enrichment (6-mer frequency, TF over GST control) and the binding signal [6] was 1.11 fold enrichment (6-mer frequency, TF over GST control). The binding signal [7] was 1.01 fold enrichment (6-mer frequency, TF over GST control), the binding signal [8] was 1.03 fold enrichment (6-mer frequency, TF over GST control) and the binding signal [3] was 1.12 fold enrichment (6-mer frequency, TF over GST control). The binding signal [9] was 1.04 fold enrichment (6-mer frequency, TF over GST control), the binding signal [10] was 1.14 fold enrichment (6-mer frequency, TF over GST control) and the binding signal [11] was 1.06 fold enrichment (6-mer frequency, TF over GST control). The binding signal [12] was 1.03 fold enrichment (6-mer frequency, TF over GST control).
CGGCCC was tested, and the binding signal [1] was 1.05 fold enrichment (6-mer frequency, TF over GST control), the binding signal [5] was 1.03 fold enrichment (6-mer frequency, TF over GST control) and the binding signal [7] was 1.01 fold enrichment (6-mer frequency, TF over GST control). The binding signal [8] was 1.07 fold enrichment (6-mer frequency, TF over GST control), the binding signal [3] was 1.03 fold enrichment (6-mer frequency, TF over GST control) and the binding signal [4] was 1.19 fold enrichment (6-mer frequency, TF over GST control). For the same sequence, the binding signal [11] was 1.01 fold enrichment (6-mer frequency, TF over GST control) and the binding signal [12] was 1.05 fold enrichment (6-mer frequency, TF over GST control).
For GTGGCA, the binding signal [1] was 1.05 fold enrichment (6-mer frequency, TF over GST control), the binding signal [13] was 1.03 fold enrichment (6-mer frequency, TF over GST control) and the binding signal [14] was 1.04 fold enrichment (6-mer frequency, TF over GST control). The binding signal [2] was 1.04 fold enrichment (6-mer frequency, TF over GST control), the binding signal [9] was 1.04 fold enrichment (6-mer frequency, TF over GST control) and the binding signal [4] was 1.07 fold enrichment (6-mer frequency, TF over GST control). For the same sequence, the binding signal [15] was 1 fold enrichment (6-mer frequency, TF over GST control) and the binding signal [16] was 1.05 fold enrichment (6-mer frequency, TF over GST control).
